This note sets out measurements from PubChem BioAssay (NCATS).

Results filed as inconclusive are left out. Unmarked numbers belong to inactive results. The call rests on the fitted dose curve; in most records, active means well fitted inhibition curve with a large enough effect; inconclusive means small, poorly fitted or top-dose-only effect; inactive means flat fitted curve, though single readings scatter.
On the % scale 0 is the no-effect control and ±100 the full control effect.

Chain of Calcium and integrin-binding protein 1 (Homo sapiens) (Q99828 whole entry, looked up): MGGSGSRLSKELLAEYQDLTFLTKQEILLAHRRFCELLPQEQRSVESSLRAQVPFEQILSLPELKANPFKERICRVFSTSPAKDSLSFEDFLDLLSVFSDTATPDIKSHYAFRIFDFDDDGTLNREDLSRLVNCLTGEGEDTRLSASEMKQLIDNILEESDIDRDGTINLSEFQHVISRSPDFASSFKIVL

This assay concerns the target Calcium and integrin-binding protein 1 (Homo sapiens) (UniProt Q99828). The assay can be described thus: Primary qHTS for Identification of Calcium Integrin Binding Protein 1 (CIB1) Competitor (AID 1508620).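 Further: GST tagged CIB1 binding a fluorescein labelled alphaIIb integrin peptide tracer; top concentration of the series differs between compounds.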 The settings on record: CIB1-GST / FITC-alphaIIb peptide fluorescence polarization; series mostly up to 114 µM; activity change, negative = inhibition: at the top concentration. The method, boiled down:
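Fluorescence polarization competition: CIB1-GST (1 uM final) preincubated with compound 15 min at room temperature, then FITC-labeled alphaIIb peptide (100 nM final) added for another 15 min. Polarization read at Ex 480/Em 540.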
Background: Quantitative high-throughput screening tests each substance at several concentrations.
As to `Cc1ccc(-c2c(C(=O)CF)n(CCCO)c3ncnc(N)c23)cc1`, the “activity change, negative = inhibition” value was -15.4%.
The figure for `CNS(=O)(=O)c1ccccc1Nc1nc(Nc2ccc(N3CCN(C)CC3)cc2OC)ncc1Cl` is -13.6%.
The same measure for `C=C1C[C@]23C[C@H]1CC[C@H]2[C@@]12CC[C@H](O)[C@@](C)(C(=O)O1)[C@H]2[C@@H]3C(=O)O`: 1.36% [at 57.7 µM]; for `CC(=O)c1ccc(O[C@@H]2O[C@H](CO)[C@@H](O)[C@H](O)[C@H]2O)cc1`: -0.0222%.
In the case of `Cc1cc(Cl)ccc1COc1ccnn1-c1cc(C(=O)O)ccn1`, the “activity change, negative = inhibition” value is -5.45%.
The same measure for `C=C1CC2C(C)(CCC(=O)O)C(C(C)(C)O)CCC2(C)C2C(=O)OC(C)(C(=O)OC)C(=O)C12C` (stereo not drawn): 3.24% [at 57.7 µM]; for `CC12CCC(OC3OC(CO)C(O)C(OC4OC(CO)C(O)C(O)C4O)C3O)CC1CCC1C2CCC2(C)/C(=C3/COC(=O)C3)CCC12O` (stereo not drawn): -0.572% [at 30.2 µM].
The figure for `CC1(C)CC2C=C(C(=O)O)C3COC(=O)C(O)(CO)C23C1` (stereo not drawn) is -19.7%; for `COc1ccc(Oc2cc(C)c(-c3csc(NC(=O)c4ccncc4)n3)c(C)c2)cc1` it is -4.91%.
On to `O=C(OC[C@H]1O[C@H](O[C@]2(CO)O[C@H](CO)[C@@H](O)[C@@H]2O)[C@H](O)[C@@H](O)[C@@H]1O)c1ccccc1`, for which the “activity change, negative = inhibition” value was -5.75% [at 57.7 µM].
The same measure for `CCCn1c(=O)c2[nH]c(-c3ccc(OCC(=O)O)cc3)nc2n(CCC)c1=O`: -1.74%; for `CC(=O)O[C@@H]1CC(C)=C2[C@H]1[C@H](C)CC[C@H]2/C=C(\C)C(=O)O`: 1.84%; for `CC1=CCC(C(C)(C)O[C@@H]2O[C@H](CO[C@@H]3O[C@@H](C)[C@H](O)[C@@H](O)[C@H]3O)[C@@H](O)[C@H](O)[C@H]2O)CC1` (stereo partly drawn): -2.96% [at 57.7 µM].
